Reference: ChEMBL document CHEMBL3433997, “St. Jude Leishmania screening dataset” (2016)

What follows are compounds tested against Solute carrier family 2, facilitated glucose transporter member 1 (Homo sapiens) (UniProt P11166) (assay: ST_JUDE_LEISH: Cytotoxicity at 2uM final concentration against transgenic Leishmania Mexicana promastigotes LmGLUT1 that are glucose transport deficient and complemented with the human glucose transporter GLUT1. Activity is measured by DNA content using SYBR green in vitro).
Sequence of Solute carrier family 2, facilitated glucose transporter member 1 (Homo sapiens) (P11166 whole entry): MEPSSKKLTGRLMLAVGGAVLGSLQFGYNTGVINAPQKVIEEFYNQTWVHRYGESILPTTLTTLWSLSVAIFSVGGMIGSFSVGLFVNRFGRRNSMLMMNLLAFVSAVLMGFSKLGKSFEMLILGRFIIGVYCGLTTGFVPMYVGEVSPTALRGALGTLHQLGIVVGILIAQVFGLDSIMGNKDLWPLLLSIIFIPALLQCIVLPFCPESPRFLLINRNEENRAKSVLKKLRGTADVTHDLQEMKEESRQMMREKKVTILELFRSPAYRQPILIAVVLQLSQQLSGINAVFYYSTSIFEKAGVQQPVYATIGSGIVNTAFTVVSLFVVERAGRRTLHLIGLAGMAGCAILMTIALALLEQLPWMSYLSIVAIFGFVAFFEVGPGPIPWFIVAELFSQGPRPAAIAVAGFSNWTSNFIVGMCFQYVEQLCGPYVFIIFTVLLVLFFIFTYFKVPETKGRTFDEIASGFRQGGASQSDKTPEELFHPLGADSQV
Type: functional

Row | SMILES | inhibition [%]
1 | CS(=O)(=O)Nc1cccc(-c2cnc3[nH]cc(-c4cccc(CN)c4)c3c2)c1 | 4.77
2 | Cc1cc(N2CCCC2)nc(Nc2ccc(NC(=O)c3ccc(Br)o3)cc2)n1 | 4.16
3 | COc1ccc(C)cc1NC(=O)CSc1nc2cccnc2n1C1CCCCC1 | 5.9
4 | Cc1cccc(CNc2nc(C)cc(N[C@@H](Cc3ccccc3)C(=O)NCCc3ccccc3)n2)c1 | 3.88
5 | O=C1CCCN1CCCNCc1ccc(-c2ccc(-c3nc4cc(C(F)(F)F)ccc4[nH]3)cc2)cc1 | 3.36
6 | Cc1cccc2nc(-c3ccc(-c4ccc(CN5CCC(C(N)=O)CC5)cc4)cc3)[nH]c12 | 6.51
7 | C[C@H](N[C@H]1CCCc2c1[nH]c1ccc(Br)cc21)c1ccccc1 | 2.46
8 | Nc1ccc(-c2ccc(NC(=O)Nc3ccccc3)cc2)cn1 | 2.95
9 | NC(=O)C1CCN(Cc2ccc(-c3ccc(-c4nc5cc(F)ccc5[nH]4)cc3)cc2)CC1 | 12.7
10 | CN1CCN(c2ccnc3ccc(NC(=O)Nc4cccc5ccccc45)cc23)CC1 | 1.43
11 | CC1CN(c2cnn(C/C=C/c3ccc(NC(=O)c4ccc5nonc5c4)cc3)c(=O)c2Cl)CC(C)N1 (stereo unspecified) | 4.72
12 | CN(C)CCOc1ccc(-c2cc(-c3ccncc3)c(-c3ccc(Cl)c(O)c3)[nH]2)cc1 | 1.45
13 | OC(CNCc1ccccc1)c1cc(OCc2ccccc2)cc(OCc2ccccc2)c1 (stereo unspecified) | -0.14
14 | CC(C)=CC1C(C(=O)n2c(=N)[nH]c3ccccc32)C1(C)C (stereo unspecified) | 9.13
15 | COCCNCc1ccc(-c2ccc3c(Nc4ccc(Cl)cc4F)ccnc3c2)o1 | 2.75
16 | CCOc1ccccc1C1C(C(=O)C(C)(C)C)N2c3ccc(Br)cc3C=CC2C12C(=O)c1ccccc1C2=O (stereo unspecified) | 72.3
